In PubChem BioAssay (NCI):
Compounds without any hit were thinned out: in the full panel of roughly 83,000, 20% have a hit.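 Percent growth is the endpoint: 0 to 100 indicates growth inhibition (40 means 60% inhibition), 0 means no net growth, and negative values indicate cell death.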 The source made the active and inactive calls. The calls were made as follows: active = growth percent below 10; inactive = the rest.

Test system: MDA-MB-468 breast
Experiment: NCI-60 one-dose screen, 48 h (100 = growth as untreated, 0 = no growth, -100 = all killed)
Conditions: 10 µM unless noted

Q: COc1cccc(-c2cc(-c3cc4ccccc4oc3=O)nc(N)n2)c1 was tested. Which growth did it give?
A: The growth was 92.7% (inactive).

Q: With Cc1ccc(C(O)C2CC2)cc1 (stereo not given) as the compound, how does the growth read?
A: The growth was 103% (inactive).

Q: With Cc1nn(-c2ccccc2)c2ncnc(N/N=C/c3cccc(O)c3)c12 as the compound, how does the growth read?
A: Its growth is -0.147% (active).

Q: For COc1ccc(-n2ncc3c4nc(OC)c(S(=O)(=O)c5ccccc5)cc4ccc32)cc1, which growth is on record?
A: The growth was 51.9% (inactive).

Q: Cc1ccc(NCCN(C)C)c2c(=O)c3ccccc3sc12 was tested. Which growth did it give?
A: The growth was 26% (inactive).

Q: For O=C(NCO)c1ccccc1, which growth is on record?
A: The growth was 110% (inactive).

Q: With COc1ccc(S(=O)(=O)n2cc(C(=O)C(=O)Nc3ccncc3)c3ccccc32)cc1F as the compound, how does the growth read?
A: The growth was 17.9% (inactive).

Q: For CS(=O)(=O)c1ccc(C(=O)N2N=C(c3ccccc3)CC2c2ccc3c(c2)OCO3)cc1 (stereo not given), which growth is on record?
A: Its growth is 90.1% (inactive).

Q: How did the growth turn out when C#CCN1C(=O)c2ccccc2N(CC#C)C12CCN(Cc1cn(CC(=O)Nc3ccccc3C(N)=O)nn1)CC2 was run?
A: Its growth is 72.6% (inactive).

Q: C=C(C)[C@@H]1CC[C@]2(C(=O)NC(C)=O)CC[C@]3(C)[C@H](CC[C@@H]4[C@@]5(C)CCCNC(C)(C)[C@@H]5CC[C@]43C)[C@@H]12 was tested. Which growth did it give?
A: The growth was -20.3% (active).

Q: For CC(C)[C@@H]1CC[C@]2(CO2)[C@@H]2C(=O)OCC(C(=O)O)=C[C@H]21, which growth is on record?
A: Its growth is 7.72% (active).

Q: With COc1ccc2c(c1)oc1c(C)c3c(c(C)c12)C(=O)N(CCN1CCOCC1)C3=O as the compound, how does the growth read?
A: The growth was 106% (inactive).

Q: With NC(N)=N/N=C(/c1ccccc1)c1ccc(F)cc1 as the compound, how does the growth read?
A: Its growth is 14.9% (inactive).

Q: With Cc1cc(C)cc(Nc2nccc(-c3c(-c4ccc(F)cc4)ncn3C3CCNCC3)n2)c1 as the compound, how does the growth read?
A: The growth was -29.9% (active).

Q: How did the growth turn out when C=CCn1cc(-c2nc3ccccc3s2)c2cc(-c3ccc4c5c(cccc35)C(=O)N(CCN3CCNCC3)C4=O)ccc21 was run?
A: Its growth is 88.4% (inactive).

Q: Which growth does the source give for COc1cc(C(N)=O)cc(OC)c1OC here?
A: The growth was 103% (inactive).

Q: Which growth does the source give for Cc1c(C(C)(C)C)cc(C(C)(C)C)c2c1CN(C)CO2 here?
A: The growth was 122% (inactive).

Q: With c1ccc(-c2nc(N3CCNCC3)c3oc(-c4ccccc4)nc3n2)cc1 as the compound, how does the growth read?
A: The growth was -74% (active).

Q: For O=CN1N=C(c2cccc(Nc3ccnc4cc(Cl)ccc34)c2)CC1c1ccccc1 (stereo not given), which growth is on record?
A: Its growth is 13% (inactive).

Q: COc1cc(/C=C/C(=O)c2cc(OC)c(OC)c(OC)c2)ccc1Oc1nc(NCCO)nc(N2CCOCC2)n1 was tested. Which growth did it give?
A: Its growth is -20.8% (active).

Q: With Cc1ccccc1OCC(O)COc1ccccc1C as the compound, how does the growth read?
A: The growth was 105% (inactive).

Q: With C(CCCSC1=NCCN1)CCSC1=NCCN1 as the compound, how does the growth read?
A: Its growth is 92% (inactive).

Q: COC(=O)c1c2c(n3ccccc13)C(=O)c1ccccc1C2=O was tested. Which growth did it give?
A: The growth was 95.7% (inactive).

Q: Which growth does the source give for CCCCCCCCn1ccc2cc(NC(=O)Cn3cc(CN4CCCC4)nn3)ccc21 here?
A: The growth was 16.1% (inactive).

Q: How did the growth turn out when C/C(=C(/c1ccc(O)cc1)c1ccc(OCCN2CCCCCC2)cc1)c1ccccc1 was run?
A: Its growth is 31.8% (inactive).

Q: For COc1cc2c(c(O)c1Br)C(=O)c1c(O)cc(C[C@H](C)O)cc1[C@H]2[C@H]1c2cc(C[C@H](C)O)cc(O)c2C(=O)c2c1cc(OC)c(Br)c2O, which growth is on record?
A: The growth was -14.5% (active).

Q: How did the growth turn out when COc1ccc(C(=O)N2N=C(c3ccc(F)cc3)CC2c2cn(-c3ccccc3)nc2-c2ccccc2)cc1 (stereo not given) was run?
A: Its growth is 60.8% (inactive).

Q: CC1=NN(c2cccc(Cl)c2)C(=O)/C1=C\C=C\c1ccccc1 was tested. Which growth did it give?
A: Its growth is 9.96% (active).

Q: With O=C(Nc1ccncc1)C(=O)c1cn(S(=O)(=O)c2ccc(F)cc2)c2ccccc12 as the compound, how does the growth read?
A: Its growth is 14.9% (inactive).

Q: How did the growth turn out when COc1cc2nccc(Oc3ccc(NC(=O)C4(C(=O)Nc5ccc(F)cc5)CC4)cc3)c2cc1O was run?
A: The growth was 86.4% (inactive).

Q: Which growth does the source give for CN(C)c1ccc(/C=C/c2cc[n+](C)c(/C=C/c3ccc(N(C)C)cc3)c2)cc1 here?
A: The growth was -12.7% (active).

Q: For COc1ccc2nc(Cl)c(Cn3nnc(Cc4ccccc4)n3)cc2c1, which growth is on record?
A: Its growth is 29.9% (inactive).

Q: Which growth does the source give for O=C(Nc1ccncc1)C(=O)c1cn(S(=O)(=O)c2cc(Cl)cc(Cl)c2)c2ccccc12 here?
A: Its growth is 41.6% (inactive).

Q: Cc1c(C(=O)O)c(=O)n(-c2ccccc2)n1C was tested. Which growth did it give?
A: Its growth is 127% (inactive).

Q: How did the growth turn out when c1ccc2[nH]c(Cc3nc4ccccc4[nH]3)nc2c1 was run?
A: Its growth is 102% (inactive).

Q: How did the growth turn out when NS(=O)(=O)c1nnc(/N=C/c2c(O)[nH]c3ccccc23)s1 was run?
A: Its growth is 109% (inactive).

Q: Which growth does the source give for N#Cc1c(-c2ccccc2)c(C#N)c2c(C#N)c(N)nn2c1N here?
A: Its growth is 25.9% (inactive).

Q: c1ccc2c(c1)CCCc1nnc3nc4ccccc4n3c1-2 was tested. Which growth did it give?
A: The growth was 29.9% (inactive).

Q: How did the growth turn out when CCN(CC)CCOc1ccc2ccc(=O)oc2c1 was run?
A: The growth was 86% (inactive).

Q: How did the growth turn out when Cc1ccc(S(=O)(=O)N(CCc2ccc(Cl)cc2)S(=O)(=O)c2ccc(C)cc2)cc1 was run?
A: Its growth is 73.8% (inactive).
